The record followed here is PubChem BioAssay (NCATS).

Molecules are shown by their SMILES. Results filed as inconclusive are left out. A number with no mark means an inactive call. Active and inactive are the calls of the source. Calls come from the whole dose curve; as a rule, active = well fitted curve in the direction sought with a large enough effect; inconclusive = small, poorly fitted or top-dose-only effect, or another doubt; inactive = no such curve, though single readings can be large; an effect the other way counts as inactive or inconclusive.

In assay [1] the target is Rap guanine nucleotide exchange factor 3 (Homo sapiens) (UniProt O95398). Nature of the assay: Confirmatory qHTS for antagonist of cAMP-regulated guanine nucleotide exchange factor 3 (EPAC1) (AID 1645880). Note: nearly all actives have a fitted effect of over 55% in size. Note: potency is the fitted concentration of half-maximal effect. In short, it runs like this:
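Released BODIPY-GDP fluoresces less than Rap1-bound BODIPY-GDP; the signal is followed at 480/540 nm at 5-min intervals over 30 min, after 5 min at room temperature. Reactions contain 100 nM EPAC1, 250 nM RAP1B-BODIPY-GDP and 50 uM GDP; results are normalized to ATA and DMSO.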

Assay [2] shares this target. Nature of the assay: Confirmatory qHTS for agonist of cAMP-regulated guanine nucleotide exchange factor 3 (EPAC1) (AID 1645881).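 Note: EPAC1 catalysed release of BODIPY-GDP from Rap1B seen as fluorescence loss; 100% = effect of cAMP agonist control; nearly all actives have a fitted effect of over 75% in size.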 Background: In qHTS, concentration-response curves come from the screen itself.
Assay [3] has as its target Rap guanine nucleotide exchange factor 4 (Homo sapiens) (UniProt Q8WZA2). Description: Confirmatory qHTS for agonist of cAMP-regulated guanine nucleotide exchange factor 4 (EPAC2) (AID 1645884).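 Note: nucleotide exchange releases bodipy-GDP from Rap1 and this lowers its fluorescence; % is set by controls: 0 for no effect and ±100 for the full control effect; nearly all actives have a fitted effect of over 65% in size.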
Assay [4] has the same target. Description: Confirmatory qHTS for antagonist of cAMP-regulated guanine nucleotide exchange factor 4 (EPAC2) (AID 1645885). For activity change, negative = inhibition: % is set by controls: 0 for no effect and ±100 for the full control effect. Note: nearly all actives have a fitted effect of over 25% in size. Note: potency is the fitted concentration of half-maximal effect.
Assay [5] concerns the target Rap guanine nucleotide exchange factor 3 (Homo sapiens) (UniProt O95398). Nature of the assay: Counterscreen qHTS for antagonist of cAMP-regulated guanine nucleotide exchange factor 3 (EPAC1) (AID 1645888). Note: % of control where 0% means no effect. The gist of the method: (§1)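 Rap1B-BODIPY-GDP 250 nM + GDP 50 uM; cpds 7-pt, final 9.74 nM–152 uM (activator mode) or from 7.32 nM upwards (inhibitor mode); RT; FI 480/540 nm at 5 and 30 min, then ± cAMP, reread.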
On the technique in general: The purpose of a counterscreen is to sort out artefacts and off-target activity.

Assay [6] has the same target. Description: Counterscreen qHTS for agonist of cAMP-regulated guanine nucleotide exchange factor 3 (EPAC1) (AID 1645889). Note: % of control where 0% means no effect; nearly all actives have a fitted effect of over 40% in size. The gist of the method: as §1

Chain of Rap guanine nucleotide exchange factor 4 (Homo sapiens) (Q8WZA2 whole entry, looked up): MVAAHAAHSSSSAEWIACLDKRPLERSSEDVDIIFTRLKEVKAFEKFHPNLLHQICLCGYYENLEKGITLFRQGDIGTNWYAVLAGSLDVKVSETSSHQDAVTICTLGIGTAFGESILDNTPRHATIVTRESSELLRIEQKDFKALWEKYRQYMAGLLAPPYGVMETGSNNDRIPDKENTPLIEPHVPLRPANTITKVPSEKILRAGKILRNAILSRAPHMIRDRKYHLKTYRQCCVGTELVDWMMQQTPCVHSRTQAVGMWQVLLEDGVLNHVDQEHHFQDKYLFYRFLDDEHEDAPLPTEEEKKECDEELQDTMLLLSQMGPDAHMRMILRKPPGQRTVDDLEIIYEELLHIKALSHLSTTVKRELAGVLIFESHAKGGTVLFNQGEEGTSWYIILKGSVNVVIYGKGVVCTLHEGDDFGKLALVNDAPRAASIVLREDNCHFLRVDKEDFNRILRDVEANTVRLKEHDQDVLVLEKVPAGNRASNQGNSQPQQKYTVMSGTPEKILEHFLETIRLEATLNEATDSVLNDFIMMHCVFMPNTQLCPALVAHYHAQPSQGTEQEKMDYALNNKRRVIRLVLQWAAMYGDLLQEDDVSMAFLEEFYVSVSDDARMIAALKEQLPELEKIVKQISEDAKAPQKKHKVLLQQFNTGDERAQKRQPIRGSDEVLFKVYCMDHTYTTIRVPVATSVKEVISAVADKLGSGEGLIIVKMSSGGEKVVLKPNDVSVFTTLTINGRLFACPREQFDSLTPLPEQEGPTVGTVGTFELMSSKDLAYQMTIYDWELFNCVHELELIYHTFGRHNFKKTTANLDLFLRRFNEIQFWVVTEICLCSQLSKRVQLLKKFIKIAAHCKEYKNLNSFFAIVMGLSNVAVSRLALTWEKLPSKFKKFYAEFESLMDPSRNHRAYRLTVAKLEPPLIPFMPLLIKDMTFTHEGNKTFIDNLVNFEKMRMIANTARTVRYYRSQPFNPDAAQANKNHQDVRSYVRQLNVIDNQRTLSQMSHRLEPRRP
Chain of Rap guanine nucleotide exchange factor 3 (Homo sapiens) (O95398 whole entry, looked up): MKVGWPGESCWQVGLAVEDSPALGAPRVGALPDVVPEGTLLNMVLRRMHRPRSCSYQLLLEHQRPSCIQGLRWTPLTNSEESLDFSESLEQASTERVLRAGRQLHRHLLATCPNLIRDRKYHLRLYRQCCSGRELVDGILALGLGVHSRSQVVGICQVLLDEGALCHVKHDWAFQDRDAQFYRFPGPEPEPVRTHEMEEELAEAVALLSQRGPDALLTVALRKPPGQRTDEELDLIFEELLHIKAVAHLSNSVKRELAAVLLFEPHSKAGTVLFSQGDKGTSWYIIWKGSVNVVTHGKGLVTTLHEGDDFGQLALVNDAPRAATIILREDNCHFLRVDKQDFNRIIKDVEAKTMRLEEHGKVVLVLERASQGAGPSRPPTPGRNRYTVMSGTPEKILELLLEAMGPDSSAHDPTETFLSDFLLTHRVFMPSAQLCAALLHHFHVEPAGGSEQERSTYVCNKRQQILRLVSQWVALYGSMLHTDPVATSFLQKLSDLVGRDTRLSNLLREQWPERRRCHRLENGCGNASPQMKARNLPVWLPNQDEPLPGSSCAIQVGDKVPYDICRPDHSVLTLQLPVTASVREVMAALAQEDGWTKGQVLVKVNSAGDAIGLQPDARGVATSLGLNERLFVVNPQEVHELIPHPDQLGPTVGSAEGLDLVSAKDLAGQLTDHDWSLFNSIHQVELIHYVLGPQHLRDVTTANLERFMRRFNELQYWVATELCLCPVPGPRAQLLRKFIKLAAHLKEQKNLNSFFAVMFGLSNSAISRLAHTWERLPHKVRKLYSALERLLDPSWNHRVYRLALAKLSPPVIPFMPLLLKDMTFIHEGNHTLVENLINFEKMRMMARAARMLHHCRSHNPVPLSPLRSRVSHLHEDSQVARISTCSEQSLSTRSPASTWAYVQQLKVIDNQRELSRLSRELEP

Regarding `COc1cc(OC)nc(Oc2cc(/C=N/O)ccc2OC)n1`, the Potency result in assay [1], in assay [2] and in assay [4] was “inactive” in each case. Further, the activation was -0.415% [at 17.1 µM, percent relative to cAMP agonist control] in assay [3] and 1.61% [at 30.8 µM] in assay [6]. The activity change, negative = inhibition in assay [5] was -10.5% [at 30.8 µM].

Consider `CC(=O)CCc1oc2ccc(C)cc2c1-c1ccc(C)o1`, for which the Potency entry in assay [1], in assay [2] and in assay [4] was “inactive” in each case. Also, the activation in assay [3] was 9.77% [at 17.1 µM, percent relative to cAMP agonist control]; in assay [6], 31.9% [at 30.8 µM]. For the same molecule, the activity change, negative = inhibition in assay [5] is -33.7% [at 30.8 µM].

For the molecule `CSc1nc(N2CCOCC2)c2c3c(sc2n1)CCCC3`, the Potency entry in assay [1], in assay [2], in assay [3], in assay [4], in assay [5] and in assay [6] was “inactive” throughout.

In the case of `Cc1ccc2nc(NC(=O)CSc3ncnc4c3oc3ccccc34)sc2c1`, the Potency result in assay [1], in assay [2], in assay [3], in assay [4], in assay [5] and in assay [6] was “inactive” each time.

With `COC(=O)CSc1nc(C)cc(Oc2ccccc2)n1`, the Potency result in assay [1], in assay [2], in assay [3], in assay [4], in assay [5] and in assay [6] was “inactive” each time.

Regarding `Cc1ccc(Cl)cc1NC(=O)C(C)n1nc(-c2ccccc2)ccc1=O` (configuration not stated), the Potency entry in assay [1], in assay [2], in assay [3], in assay [4], in assay [5] and in assay [6] was “inactive” each time.

As for `COc1ccccc1OCC(=O)Nc1cccc(S(=O)(=O)NC2=NCCCCC2)c1`, the Potency result in assay [1], in assay [2], in assay [3], in assay [4], in assay [5] and in assay [6] was “inactive” each time.

For the molecule `Cc1noc(C)c1CSc1ncnc2sc(C)c(C)c12`, the Potency result in assay [1], in assay [2], in assay [3], in assay [4], in assay [5] and in assay [6] was “inactive” in each case.

Take `C/C(=C\c1ccco1)CN1CCN(Cc2ccc(C)o2)C(CCO)C1` (configuration not stated): the Potency result in assay [1], in assay [2], in assay [3], in assay [4], in assay [5] and in assay [6] was “inactive” each time.

Consider `Cc1cc(C)n2[nH]c(=O)c(N=Nc3ccc(S(N)(=O)=O)cc3)c2n1`, for which the Potency result in assay [1], in assay [2], in assay [3], in assay [5] and in assay [6] was “inactive” each time. Further, the Potency in assay [4] is 84.9 µM (active).

On to `CCO/C(C)=N/Oc1cc(OC)cc(OC)c1`, for which the Potency result in assay [1], in assay [2], in assay [3], in assay [5] and in assay [6] was “inactive” throughout. The Potency in assay [4] was 23.9 µM (active).

`C[C@@H](NC(=O)C1(c2ccccc2)CCN(C(=O)OC(C)(C)C)CC1)C(=O)N[C@@H](C(=O)O)c1ccccc1`: the Potency in assay [1] and in assay [4] was 42.6 µM (active) each time. In addition, the Potency entry in assay [2], in assay [3], in assay [5] and in assay [6] was “inactive” in each case.

For the molecule `CCOC(=O)N1CCN(C(=O)c2cc(S(=O)(=O)N3CCc4ccccc43)ccc2OC)CC1`, the Potency entry in assay [1], in assay [2], in assay [3], in assay [4], in assay [5] and in assay [6] was “inactive” throughout.

For `Cc1ccc(F)c(NC(=O)/C(C#N)=C(\O)c2ccc(C(C)(C)C)cc2)c1`, the Potency in assay [1] was 8.91 µM (active). The Potency entry in assay [2] and in assay [4] was “inactive” throughout. Besides, the activation is -11.9% [at 17.1 µM, percent relative to cAMP agonist control] in assay [3] and 14.8% [at 30.8 µM] in assay [6]. For the same molecule, the activity change, negative = inhibition in assay [5] was 8.44% [at 30.8 µM].

With `Cc1cc(C)c2nc(C)cc(Nc3ccc(C(=O)NCCO)cc3)c2c1`, the Potency result in assay [1], in assay [2], in assay [3], in assay [4], in assay [5] and in assay [6] was “inactive” each time.

Turning to `CCC(C(=O)NCc1ccc(OC)c(OC)c1)n1nc(C)c2c(C)n(-c3ccc(C)cc3)nc2c1=O` (configuration not stated), the Potency result in assay [1], in assay [2], in assay [3], in assay [5] and in assay [6] was “inactive” each time. The outcome in assay [4] was “inactive [at 12.7 µM]”.

On to `CC(C)CC(C(=O)NC1CCCCC1)N(Cc1ccccc1)C(=O)c1snc(C(N)=O)c1N` (configuration not stated), for which the Potency result in assay [1], in assay [2] and in assay [4] was “inactive” throughout. Also, the activation in assay [3] was 1.37% [at 17.1 µM, percent relative to cAMP agonist control]; in assay [6], 19% [at 30.8 µM]. Moreover, in assay [5], the activity change, negative = inhibition is -17.8% [at 30.8 µM].

In the case of `COc1ccc(-c2c(-c3ccccc3OC)oc3ccccc23)cc1F`, the Potency result in assay [1], in assay [2], in assay [3], in assay [5] and in assay [6] was “inactive” throughout. Moreover, the Potency in assay [4] is 6.75 µM (active).

Regarding `Cc1cccc(-c2nc(SCC(=O)Nc3cccc(C(F)(F)F)c3)n3[nH]c(=O)cc3n2)c1`, the Potency in assay [1] is 84.9 µM (active). Further, the Potency result in assay [2], in assay [3], in assay [4], in assay [5] and in assay [6] was “inactive” in each case.

As for `COc1ccc(OC)c([C@@H]2OCCC=C[C@H]2C)c1`, the Potency entry in assay [1], in assay [2], in assay [3], in assay [5] and in assay [6] was “inactive” in each case. For the same molecule, the Potency in assay [4] is 0.0675 µM (active).

Regarding `CC1CC(C)CN(C(=O)c2cccc(S(=O)(=O)Nc3cc(C(F)(F)F)ccc3Cl)c2)C1` (configuration not stated), the Potency in assay [1] is 13.5 µM (active). The Potency result in assay [2], in assay [3], in assay [4], in assay [5] and in assay [6] was “inactive” each time.

Turning to `CCCNC(=O)C1CCN(S(=O)(=O)c2ccc3[nH]c(=O)ccc3c2)CC1`, the Potency result in assay [1], in assay [2], in assay [3], in assay [4], in assay [5] and in assay [6] was “inactive” each time.
